Screening data as filed in PubChem.
Eya2 phos inh: blocks the phosphatase activity of human Eya2; O00167; recombinant Eya2, OMFP fluorescence dephosphorylation (OMFP is methylfluorescein phosphate); Potency, µM (series often up to 76.9 µM), inactives show top-dose activity, negative = inhibition, most hits filed as inhibitors; hit rate 0.006% among 330,000; note: potency is the fitted concentration of half-maximal effect
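Eya2 (0.2 uM) preincubated 10 min at ambient with compound, then OMFP substrate added at 50 uM; 10 min reaction in 50 mM HEPES pH 7.5, 50 mM NaCl, 5 uM MgCl2, 0.05% BSA, 1 mM DTT. Fluorescence read at Ex 485/Em 525 nm.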
B2AR arrestin: agonists driving beta-arrestin recruitment to human beta2-adrenergic receptor | Potency, µM (doses to about 46.1 µM), for inactives: top-dose activation, actives largely listed as activators | AID 492947 | beta-arrestin recruitment to beta2AR, cell-based reporter | hit rate 0.02% among 330,000;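 note: potency is the fitted concentration of half-maximal effect; 0% = DMSO controls and full agonism = EC100 isoproterenol or metaproterenol; nearly all actives have a fitted effect of over 65% in size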
L3MBTL1 block: inhibitors of human L3MBTL1; Q9Y468; AlphaScreen L3MBTL1–H3K9me1 peptide binding; Potency, µM (doses to about 57.1 µM), without a hit: at the top dose activity, negative = inhibition, most hits filed as inhibitors; hit rate 0.66% among 230,000; AID 485360; note: potency is the fitted concentration of half-maximal effect; nearly all actives have a fitted effect of over 60% in size
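L3MBTL1 50 nM + b-AHA-H3(1-15)K9me1 75 nM, 30 min RT; compound added, 30 min RT; streptavidin donor/Ni-chelate acceptor beads 10 ug/mL each final, 30 min RT dark; AlphaScreen read.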
Six1-Eya2 inh: blocks human Six1 binding to Eya2. hit rate 0.56% among 360,000. Q15475+O00167. AlphaScreen GST-Six1/His-Eya2 binding, biochemical; active compounds read low. activity change, % (concentration not given with the values). AID 651725; in the data active = activity change below about -65%; inconclusive = mostly about -30% to -63%
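Homogeneous AlphaScreen proximity assay pairing GST-Six1 with His-tagged Eya2 (added as 5X mix: 250 nM and 500 nM) in 50 mM Tris pH 8.0, 300 mM NaCl, 1 mM TCEP. Glutathione donor and nickel acceptor beads; 1 h, 37 °C, dark.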
CtBP-E1A inh: inhibitors of CtBP/E1A interaction | AlphaScreen GST-E1A/His-CtBP binding, 1536-well; active compounds read low | activity change, % (concentration not given with the values) | hit rate 0.49% among 340,000 | AID 651724; in the data active = activity change below about -65%; inconclusive = mostly about -30% to -63%
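Steps: dispense buffer (Tris pH 8.0, NaCl 300 mM, TCEP 1 mM, BSA, Tween 20); add 5X protein mix (GST-E1A, His-CtBP, 125 nM each); pin 23 nL compound; 2 h at 37 °C, dark; add 5X beads (50 ug/mL); 1 h; read.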
Active calls of the source: *; ? = inconclusive; / = no result given; [ ] = dose if it differs, or a comment. The list is not random: actives were taken first. Their share in the collection is about 0.9%. Unless noted, calls come from the whole dose curve; as a rule, active = well fitted curve in the direction sought with a large enough effect; inconclusive = small, poorly fitted or top-dose-only effect, or another doubt; inactive = no such curve, though single readings can be large; an effect the other way counts as inactive or inconclusive. Unless noted, % is set by controls: 0 for no effect and ±100 for the full control effect.

SMILES	Eya2 phos inh	B2AR arrestin	L3MBTL1 block	Six1-Eya2 inh	CtBP-E1A inh
COc1ccccc1C(CCNCc1ccc(N(C)C)cc1)c1ccc(OC(C)C)cc1 (stereo unspecified)	-4%	-1%	/	-84*	/
Cc1c(Br)c(=O)oc2c(Br)c(O)ccc12	5%	0%	-29%	2	2
COc1ccc(NC(=O)N(C)C[C@H]2Oc3ccc(NS(=O)(=O)c4cccs4)cc3C(=O)N([C@@H](C)CO)C[C@@H]2C)cc1	-4%	-1%	-1%	-1	7
CC1=NN(c2ccc(C(=O)OC(C)C)cc2)C(=O)/C1=C\C=C\c1ccco1	-12%	0%	6.3µM*	-13	-16
O=C(NC(=S)NNC(=O)c1ccccc1O)c1cccs1	-17%	0%	/	-82*	-95*
C/C(=N\Nc1ccc(C(=O)O)cc1)c1ccc2c(c1)Nc1ccccc1S2	-3%	0%	28µM*	-17	-8
CC(=O)NC(c1ccco1)c1cc(Cl)c2cccnc2c1O (stereo unspecified)	-7%	0%	-28%	/	/
COc1ccc([C@]23Cc4cc(OC)c(OC)cc4C(O2)c2c(cc(C)oc2=O)O3)cc1	-4%[15.4 µM]	-2%[9.22 µM]	/	/	/
O=C(CNC(=O)c1ccccc1Br)N/N=C/c1ccccc1O	-10%	0%	-11%	-65*	?
CN(C)c1ccccc1-c1cc(NC=O)c2ncc(-c3cccc(C(F)(F)F)c3)n2c1	/	/	/	?	-72*
O=C(NN1C(=O)/C(=C/c2cccs2)SC1=S)c1ccncc1	10%	-1%	-13%	-70*	-72*
CC(C)c1nc(SCC(=O)Nc2ccc(C(=O)O)cc2)c2c3c(sc2n1)CCCC3	-4%	0%	/	-83*	-16
O=C(Nc1cccc(-c2nn[nH]n2)c1)c1ccc(Cl)s1	10%	0%	/	?	?
O=Nc1c(-c2c(O)[nH]c3cc(Br)ccc23)[nH]c2ccccc12	-11%	-1%	/	-71*	?
Cc1cc(C)n(-c2nc(NC(C)C)nc(NC(C)C)n2)n1	7%	13µM*	-27%	-2	-7
COc1ccc(/C=C/C(=O)NCC(=O)N/N=C/c2cc(Br)ccc2OC)cc1	-9%	0%	0%	-3	7
COc1cccc(/C=N/NC(=O)CSc2cccc3cccnc23)c1	-7%	-1%	?	-94*	-94*
CC1Cc2ccccc2N1NC(=O)c1ccc(Cl)c(S(N)(=O)=O)c1 (stereo unspecified)	0%	-2%	-7%	-85*	-12
CC[n+]1ccc(/C=C/c2ccc(N(C)C)cc2)c2ccccc21	-3%	8%	25µM*	-2	-10
Nc1[nH]c(N=NC(=O)c2ccccc2O)c2ccccc12	1%	0%	-11%	-78*	?
COc1ccc(/C=C/C(=O)NC(=S)Nc2ccc(S(=O)(=O)Nc3ccc(OC)nn3)cc2)cc1	-15%	0%	-8%	?	-77*
Cc1cccc(OCc2nnc(SC(C)C(=O)Nc3ccc(N4CCOCC4)cc3)o2)c1 (stereo unspecified)	3%	-1%	0%	-5	-17
CC(NS(=O)(=O)c1ccc(Br)cc1F)[C@H](O)c1ccccc1 (stereo partly specified)	/	/	/	7	1
O=C(Nc1nc(-c2ccccn2)cs1)C1CC1	3%	10%	-10%	?	-72*
COc1cccc(/C=N/NC(=O)CNC(=O)COc2cccc(C)c2)c1O	4%	-1%	22%	-73*	/
SMILES	Eya2 phos inh	B2AR arrestin	L3MBTL1 block	Six1-Eya2 inh	CtBP-E1A inh
CC1CCCC(C)N1NC(=O)c1ccc(Cl)c(S(N)(=O)=O)c1 (stereo unspecified)	11%	-1%	/	1	0
O=C(/C=C/c1ccncc1)c1cc(Cl)ccc1O	4%	0%	-24%	-6	3
O=C1C(NS(=O)(=O)c2cccs2)=C(N2CCOCC2)C(=O)c2ccccc21	-1%	-1%	-15%	-11	-16
O=C(CN1CCOCC1)N/N=C/C(Br)=C\c1ccccc1	-10%	1%	0%	-22	-81*
NNC(=O)c1ccc(CSc2cccc3cccnc23)cc1	8%	0%	-11%	-25	0
CCOC(=O)c1cnc(-n2nc(C)cc2C)nc1Nc1ccc(C)cc1	-8%	0%	-5%	4	-17
O=C(N/N=C/c1ccc(Sc2ccccn2)o1)c1cc2ccccc2cc1O	1%	0%	?	-29	-26
N=C1CCC(=N)c2c1c(O)c1ccccc1c2O	-2%	0%	7.1µM*	-16	?
O=C1NC(=O)c2cc(Oc3ccc([N+](=O)[O-])cc3)ccc21	-2%	0%	-2%	-6	/
Cc1cccc(C)c1NC(=S)N(CCN(C)C)C(C)c1ccccn1 (stereo unspecified)	-5%	0%	/	-83*	-72*
O=C(O)c1cc(-c2ccc(/C=c3\sc4nc5ccc(Br)cc5n4c3=O)o2)ccc1Cl	3%	-1%	28µM*	/	/
COc1cc2ncnc(NCCCN3CCOCC3)c2cc1OC	-18%	-1%	/	0	/
Cc1ccc(/C=C2\S/C(=N/S(=O)(=O)c3cccs3)NC2=O)cc1	-2%	0%	-7%	-67*	/
O=C(Nc1ccc(S(=O)(=O)N2CCCC2)cc1)c1cccs1	-10%	0%	-3%	25	14
CCOC(=O)C1CCN(Cc2ccccc2C(F)(F)F)CC1	-10%	-2%	13%	12	10
Nn1cnnc1N/N=C/c1cc(Br)cc(Br)c1O	7%	0%	-8%	-92*	-91*
COc1cccc(/C=N/NC(=O)c2ccc3nc[nH]c3c2)c1O	2%	0%	-12%	-87*	-96*
c1ccc(-c2n[nH]c(-c3ccccn3)n2)cc1	5%	0%	/	-91*	-92*
O=C(c1ccc(F)cc1)N1CCOCC1	8%	0%	-1%	-5	/
COc1ncnc2c1ncn2CCCN(C)Cc1ccco1	/	/	/	-4	7
CCCC[C@]12Cc3cc(C#N)ccc3C(O1)c1c(cc(-c3ccccc3)oc1=O)O2	-5%[15.4 µM]	0%[9.22 µM]	/	/	/
COC(=O)c1sc(=S)sc1C(=O)OC	10%	0%	1%	-89*	13
O=C(N/N=C/c1cc(Br)cc(Br)c1O)c1cccc(S(=O)(=O)N2CCOCC2)c1	4%	0%	/	-70*	-94*
O=C(COc1ccc(Cl)cc1)N/N=C/c1cccc2cccnc12	-15%	-1%	/	?	?
COc1cccc(/C=N/NC(=O)C(=O)N2CCCC2)c1O	-9%	-1%	22µM*	-89*	10
O=C(CSc1n[nH]c(-c2ccccn2)n1)Nc1cccc(Cl)c1	-10%	?	/	-93*	-97*
CC1CCN(c2ccc(NC(=O)Cc3ccccc3)cc2)CC1	5%	-1%	1%	-23	-1
